Laboratory results: PubChem BioAssay (EPA / NIEHS)
Several values for one entry are separate records, joined by “and”; a condition that tells them apart may be missing. Equal entries are not always repeated. Records with an inconclusive call do not appear. The source holds several records for some structures; these can differ, active in one and inactive in another. Activity calls are given as the source filed them. Rule for the calls, unless noted: active = hit-call score of the fitted dose curve at least 0.9, where 1 is the maximum; inactive = score below 0.9.

Tests used:
[1] = read-out: Interleukin-1 alpha (IL1a), IL1A (gene 3552); assay: BSK_BE3C_IL1a: BioMAP Diversity Plus: BE3C Assay for Interleukin-1 alpha (IL1a) Biomarker Activity (AID 2283016); conditions: primary human bronchial epithelial cells; actives raise or lower the signal
Summary of the method: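 Human primary bronchial epithelial cells, 24 h chemical exposure; IL-1a quantified by ELISA, fitted bidirectionally against DMSO. Cytotoxicity assessed in parallel by SRB total-protein staining at the time of measurement.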

[2] = read-out: Monocyte Chemoattractant Protein-1 (MCP1), CCL2 (gene 6347); assay: BSK_3C_MCP1: BioMAP Diversity Plus: 3C Assay for Monocyte Chemoattractant Protein-1 (MCP1) Biomarker Activity (AID 2283017); conditions: primary human endothelial cells (HUVEC); actives raise or lower the signal
Summary of the method: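 Endothelial cells from human umbilical vein are dosed with chemical, cultured 24 h, then assayed for MCP-1 by ELISA; both increases and decreases are modelled against DMSO controls.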

[3] = read-out: Monocyte Chemoattractant Protein-1 (MCP1), CCL2 (gene 6347); assay: BSK_4H_MCP1: BioMAP Diversity Plus: 4H Assay for Monocyte Chemoattractant Protein-1 (MCP1) Biomarker Activity (AID 2283018); conditions: primary human endothelial cells (HUVEC); actives raise or lower the signal
Summary of the method: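 Human umbilical vein endothelial cells (4H system) exposed to chemicals for 24 h in 96-well format. MCP-1 measured by ELISA; bidirectional fitting against DMSO, with SRB total-protein staining in parallel cultures for cytotoxicity.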

[4] = read-out: Human Leukocyte Antigen - DR isotype (HLADR), HLA-DRA (gene 3122); assay: BSK_3C_HLADR: BioMAP Diversity Plus: 3C Assay for Human Leukocyte Antigen - DR isotype (HLADR) Biomarker Activity (AID 2283019); conditions: primary human endothelial cells (HUVEC); actives raise or lower the signal
Summary of the method: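 Endothelial cells from human umbilical vein are treated with test chemical; after 24 h, HLA-DR levels are measured by ELISA. Data are fitted in both directions using DMSO as the baseline.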

[5] = read-out: Interleukin-8 (IL8), CXCL8 (gene 3576); assay: BSK_3C_IL8: BioMAP Diversity Plus: 3C Assay for Interleukin-8 (IL8) Biomarker Activity (AID 2283020); conditions: primary human endothelial cells (HUVEC); actives raise or lower the signal
Summary of the method: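 Primary human umbilical vein endothelial cells were dosed for 24 h. IL-8 was quantified by ELISA and fitted bidirectionally against DMSO. Cytotoxicity was assessed in parallel cultures by SRB staining at 560 nm.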

[6] = read-out: Monokine induced gamma interferon (MIG), CXCL9 (gene 4283); assay: BSK_3C_MIG: BioMAP Diversity Plus: 3C Assay for Monokine induced gamma interferon (MIG) Biomarker Activity (AID 2283021); conditions: primary human endothelial cells (HUVEC); actives raise or lower the signal
Summary of the method: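 HUVEC primary endothelial cultures dosed with chemical; MIG quantified by ELISA at 24 h. Data fitted bidirectionally against DMSO control, with parallel SRB total-protein staining for cytotoxicity.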

[7] = BSK_3C_SRB: Viability Assessment in the BioMAP Diversity Plus: 3C Assay (AID 2283023); conditions: primary human endothelial cells (HUVEC);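 note: cells read 24 h after compound dosing; fitted both ways against DMSO so a hit may be signal rise or drop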
Summary of the method: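 Cells were dosed with chemical, cultured 24 h, fixed with 10% TCA, stained with 0.1% SRB and read at 560 nm. Human umbilical vein endothelium was used; DMSO served as negative control and baseline.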

[8] = read-out: Matrix Metallopeptidase 1 (MMP1), MMP1 (gene 4312); assay: BSK_BE3C_MMP1: BioMAP Diversity Plus: BE3C Assay for Matrix Metallopeptidase 1 (MMP1) Biomarker Activity (AID 2283024); conditions: primary human bronchial epithelial cells; actives raise or lower the signal
Summary of the method: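 Human primary bronchial epithelial cells (BE3C system) dosed for 24 h; MMP-1 quantified by ELISA. Bidirectional fit against DMSO; cytotoxicity tracked in parallel cultures by SRB total-protein staining.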

[9] = BSK_3C_Vis: BioMAP Diversity Plus: 3C Assay for Morphology Visualization (AID 2283025); conditions: primary human endothelial cells (HUVEC);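 note: fitted both ways so gain or loss versus DMSO counts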;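 for AC50: light microscopy image of cell morphology used as background control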
Summary of the method: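 Human umbilical vein endothelial cell morphology was inspected by light microscopy 24 h after chemical dosing; scored bidirectionally relative to DMSO.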

[10] = read-out: Pselectin, SELP (gene 6403); assay: BSK_4H_Pselectin: BioMAP Diversity Plus: 4H Assay for Pselectin Biomarker Activity (AID 2283026); conditions: primary human endothelial cells (HUVEC); actives raise or lower the signal
Summary of the method: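 Primary human umbilical vein endothelial cells were treated 24 h, and cell-surface P-selectin was then quantified by ELISA. Bidirectional fit versus DMSO; cytotoxicity checked in parallel cultures by SRB total-protein staining.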

[11] = BSK_4H_SRB: Viability Assessment in the BioMAP Diversity Plus: 4H Assay (AID 2283027); conditions: primary human endothelial cells (HUVEC);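 note: cells exposed to compound for 24 h before staining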
Summary of the method: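 Human umbilical vein endothelial cells were dosed with chemical and, after 24 h, fixed with 10% TCA, stained with 0.1% sulforhodamine B, and read at 560 nm to give total protein as a cytotoxicity measure. Bidirectional fitting relative to DMSO control.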

[12] = BSK_BE3C_SRB: Viability Assessment in the BioMAP Diversity Plus: BE3C Assay (AID 2283028); conditions: primary human bronchial epithelial cells
Summary of the method: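 Overt cytotoxicity was assessed as total protein in confluent human primary bronchial epithelial cultures 24 h after chemical addition, using 0.1% sulforhodamine B staining read at 560 nm.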

[13] = read-out: Thrombomodulin, THBD (gene 7056); assay: BSK_3C_Thrombomodulin: BioMAP Diversity Plus: 3C Assay for Thrombomodulin Biomarker Activity (AID 2283029); conditions: primary human endothelial cells (HUVEC); actives raise or lower the signal
Summary of the method: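 Human umbilical vein endothelial cells were exposed to chemicals for 24 h; cell-surface thrombomodulin quantified by ELISA, with bidirectional fitting against DMSO baseline.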

[14] = read-out: Urokinase-type plasminogen activator receptor (uPAR), PLAUR (gene 5329); assay: BSK_4H_uPAR: BioMAP Diversity Plus: 4H Assay for Urokinase-type plasminogen activator receptor (uPAR) Biomarker Activity (AID 2283030); conditions: primary human endothelial cells (HUVEC); actives raise or lower the signal
Summary of the method: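 Chemicals are dosed onto human vascular endothelial primary cells (umbilical vein). After 24 h, uPAR is read by ELISA. Gain or loss of signal is fitted relative to DMSO.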

[15] = read-out: Vascular endothelial growth factor receptor 2 (Homo sapiens) (UniProt P35968); assay: BSK_4H_VEGFRII: BioMAP Diversity Plus: 4H Assay for Vascular endothelial growth factor receptor 2 (VEGFR2) Biomarker Activity (AID 2283031); conditions: primary human endothelial cells (HUVEC); actives raise or lower the signal
Summary of the method: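 VEGFRII levels on human vascular endothelial primary cells were determined by ELISA at 24 hours post-dosing, with gain- or loss-of-signal fitted against DMSO controls.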

[16] = read-out: Human Leukocyte Antigen - DR isotype (HLADR), HLA-DRA (gene 3122); assay: BSK_BE3C_HLADR: BioMAP Diversity Plus: BE3C Assay for Human Leukocyte Antigen - DR isotype (HLADR) Biomarker Activity (AID 2283032); conditions: primary human bronchial epithelial cells; actives raise or lower the signal
Summary of the method: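 Human primary bronchial epithelial cells (BE3C system) exposed to compound for 24 hours; cell-surface HLA-DR measured by ELISA, fitted bidirectionally relative to DMSO. Total protein by SRB in parallel cultures tracked cytotoxicity.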

[17] = read-out: Vascular cell adhesion molecule 1 (VCAM1), VCAM1 (gene 7412); assay: BSK_4H_VCAM1: BioMAP Diversity Plus: 4H Assay for Vascular cell adhesion molecule 1 (VCAM1) Biomarker Activity (AID 2283033); conditions: primary human endothelial cells (HUVEC); actives raise or lower the signal
Summary of the method: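 Primary human umbilical vein endothelial cells, 4H stimulation system, treated for 24 h; cell-surface VCAM-1 quantified by ELISA. Bidirectional fitting against DMSO; cytotoxicity tracked by SRB total-protein staining in parallel cultures.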

[18] = read-out: Interferon-gamma inducible Protein 10 (IP10), CXCL10 (gene 3627); assay: BSK_BE3C_IP10: BioMAP Diversity Plus: BE3C Assay for Interferon-gamma inducible Protein 10 (IP10) Biomarker Activity (AID 2283034); conditions: primary human bronchial epithelial cells; actives raise or lower the signal
Summary of the method: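 Primary human bronchial epithelial cells, with IP-10 measured by ELISA 24 hours after chemical dosing. Bidirectional fit against DMSO; cytotoxicity checked by SRB total protein staining in parallel cultures.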

[19] = biological target: human Vitamin D Receptor (VDR), VDR (gene 7421) (UniProt P11473); assay: ATG_VDR_TRANS: Attagene TRANS-FACTORIAL HepG2 Assay for human Vitamin D Receptor (VDR) (AID 2283022; active = hit-call score of the fitted dose curve at least 0.9, where 1 is the maximum)
Chain of human Vitamin D Receptor (VDR), VDR (gene 7421) (P11473 whole entry, looked up, the tested form may be a part): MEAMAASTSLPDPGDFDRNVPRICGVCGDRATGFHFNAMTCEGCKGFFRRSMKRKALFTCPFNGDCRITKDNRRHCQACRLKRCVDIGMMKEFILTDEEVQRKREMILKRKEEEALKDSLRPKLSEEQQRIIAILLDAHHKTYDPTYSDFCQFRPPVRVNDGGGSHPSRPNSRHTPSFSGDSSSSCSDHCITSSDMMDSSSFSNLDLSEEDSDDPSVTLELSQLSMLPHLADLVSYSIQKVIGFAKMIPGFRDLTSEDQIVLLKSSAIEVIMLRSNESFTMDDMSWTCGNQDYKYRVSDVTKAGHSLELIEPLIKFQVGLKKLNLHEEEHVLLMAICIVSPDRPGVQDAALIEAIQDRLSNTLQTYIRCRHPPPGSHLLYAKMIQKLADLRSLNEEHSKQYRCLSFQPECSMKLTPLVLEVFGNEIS
Summary of the method: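 Fluorescence of labelled reporter cDNA fragments, resolved by capillary electrophoresis, gives mRNA induction after 24 h treatment of HepG2 cells carrying transfected Gal4-fusion reporter units. Activity is fitted in the positive direction with DMSO as baseline.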

Measured: AC50

Cn1cnc([N+](=O)[O-])c1Sc1ncnc2nc[nH]c12
inactive: [1] | [2] | [3] | [4] | [5] | [6] | [8] | [9] | [10] | [11] | [12] | [13] | [14] | [15] | [16] | [17] | [18]
active: [7] 19.9 µM and 12.6 µM and 14 µM | [13] 3.36 µM | [17] 8.19 µM and 9.52 µM

O=C(O)c1cccc(N(Cc2cccnc2)c2ccc(OC(F)F)c(OC(F)F)c2)c1
active: [4] 9.02 µM | [10] 2.44 µM | [18] 32.8 µM
not listed: [2]
inactive: all other assays above

COCCOc1cc2cc(C(=O)NC3CCN(C(C)C)CC3)n(CC(=O)Nc3ccc(Cl)cn3)c2cn1
not listed: [19]
inactive: all other assays above

O=P(OC(CCl)CCl)(OC(CCl)CCl)OC(CCl)CCl
active: [8] 7.97 µM | [9] 39 µM
not listed: [2] | [18] | [19]
inactive: all other assays above

CCCCC(CC)COC(=O)c1ccc(C(=O)OCC(CC)CCCC)cc1 (stereo not given)
not listed: [8] | [18] | [19]
inactive: all other assays above

O=C(O)c1cccc(Oc2ccccc2)c1
inactive: all assays above

CC(O)CN(CCN(CC(C)O)CC(C)O)CC(C)O (stereo not given)
not listed: [2] | [18]
inactive: all other assays above

CC(=O)OCCC(C)C
not listed: [18] | [19]
inactive: all other assays above

CC(C)=CCCC(C)=CC=O
inactive: all assays above
